Structures are written as SMILES. Screen size: about 69,000 compounds; about 8,600 (12%) showed an effect of 50% or more. Many of the other results were omitted from the sample, so strong results are more common in it than they were.

INHIBITION data for 64 compounds are collected here from ChEMBL document CHEMBL4513216, “Probing the Open Global Health Chemical Diversity Library for Multistage-Active Starting Points for Next-Generation Antimalarials” (ACS Infect Dis, 2020).

The test deals with Plasmodium berghei. In words: Screen against P. berghei liver stage (PbLuc), transformed with Luciferase, at 10uM. It counts as functional, HepG2. To be noted: tested at 10 uM.
With `CC(NC(=O)NCc1c(F)cccc1Cl)(C(=O)O)c1ccco1` (centres undefined), the INHIBITION is on record as 14.1%. With `COc1cccc2c1OCC(CNc1cc(N)nc(SC)n1)C2` (centres undefined), the INHIBITION amounted to 1.94%.

Take `Cc1cccc(-c2nc(CN3CCc4cncnc4C3)no2)c1`: the INHIBITION is recorded as -12.2%. As for `COc1ccc(CN2CC[C@H]3O[C@@H](C(=O)NCC4CC4)CC[C@H]32)cc1`, the figure is 53%; as for `Cn1cc(S(=O)(=O)N(CC(F)(F)F)C2CC2)cc1C(N)=O`, -29.2%.

For `Nc1cc(-c2cccs2)nn(CC(=O)N2CCc3ccccc32)c1=O`, the INHIBITION is on record as 72.2%. As for `CNC(=O)CN1CCCC12CCN(Cc1c[nH]cn1)CC2`, the figure is 19.5%; as for `CCCn1nc2c(cc1=O)CN(CC(=O)Nc1nnc(C)s1)CC2`, 26.3%; as for `Cc1cc(CN(C)Cc2csc(-c3ccc(C(C)C)cc3)n2)no1`, 83.4%. Regarding `COc1ccccc1CC(=O)N1CCCC(c2cc(C)[nH]n2)C1` (centres undefined), the INHIBITION was -24.2%. Take `CC(=O)c1cnc(NCC2OCCc3ccccc32)nc1C` (centres undefined): the INHIBITION worked out at 74.9%.

As to `COc1cc(C(=O)NS(=O)(=O)c2cncc(Br)c2)cc(OC)c1C`, the INHIBITION is -4.68%. For `Cn1cc(Cl)cc1C(=O)N1CCCN(Cc2nccn2C)CC1`, the INHIBITION was 0.16%.

Regarding `CCOC(=O)CC(c1ccc(OC)cc1)c1c(O)n[nH]c1C` (centres undefined), the INHIBITION is listed as -14.9%. As to `Cn1cnc2c1CCN(Cc1cccc(C(=O)N3CCCCC3)c1)C2`, the INHIBITION was determined as -40.01%. Regarding `COc1c(C2CCCN2Cc2noc(C)n2)c(C)nn1C` (centres undefined), the INHIBITION is -40.2%. For `O=C1CN(CC2CC2)Cc2nc(NCCc3ccccn3)sc21` the value was 23.4%; for `CCCc1cc(CN(C)C2CSCCSC2)n[nH]1`, 51.1%. For `O[C@H]1Cc2ccccc2[C@H]1Nc1ncccc1C(F)(F)F`, the INHIBITION was found to be 56.3%. Regarding `O=C(CC1CC1)NCc1cc(=O)n2c(n1)CN(Cc1ccoc1)CCC2`, the INHIBITION was 36.8%. `Cc1nc2sccn2c1CN(CCCN(C)C)Cc1ccccn1`: the INHIBITION is recorded as -12.5%.

`Cc1cccc(CC(=O)N2CCCCC2CN)c1` (centres undefined): the INHIBITION is given as 8.13%. In the case of `Cc1cc(NC(=O)CN2CCCC2c2c(C)nn(C)c2Cl)on1` (centres undefined), the INHIBITION is recorded as -27.9%.

As to `COCCOC(=O)N1C[C@@H]2CC[C@H]1CN(C1Cc3ccccc3C1)C2`, the INHIBITION stood at -55%.

As for `CC(c1nnc(-c2cccs2)o1)N1CCn2c(nnc2C2CC2)C1` (centres undefined), the INHIBITION is 51.5%. Consider `Cc1noc(-c2cccnc2N2CCN(c3cnn(C)c3)CC2)n1`, for which the INHIBITION is reported as -26.8%. As for `CCn1cc(C(=O)Nc2cc(C)ccc2C)cn1`, the INHIBITION is given as 3.04%. For `CC(c1nc(C2CC2)no1)N1CCN(Cc2ccccc2)CC1` (centres undefined) the value was 27.4%; for `Cc1cc(C(=O)NCC(c2ccccc2Cl)N2CCOCC2)on1` (centres undefined), 1.7%. `Cc1cnn(CC2CCCN2CC(=O)Nc2nccs2)c1` (centres undefined): the INHIBITION amounted to -12.1%. As for `CCc1noc(C2CCCCN2C(=O)c2cc(C)oc2C)n1` (centres undefined), the INHIBITION was determined as 78.1%. For `Cc1nn(C)c(C)c1NC(=O)Nc1cccnc1N1CCCC1` the value was 54.3%.

Turning to `Cc1nc(C2CCCN2C(=O)CN(C)Cc2ccccc2)no1` (centres undefined), the INHIBITION was 34%. For `CC(NCc1ccccn1)c1cc2c(cc1Br)OCCO2` (centres undefined) the value was 47.4%. Turning to `Cn1cnc2c1CCN(Cc1noc(-c3ccccc3)n1)C2`, the INHIBITION amounted to 43.7%.

For the compound `Cn1cc(-c2nnc3sc(C4CCC4)nn23)cn1`, the INHIBITION is given as 25.2%. For `COCC1CN(S(=O)(=O)Cc2ccc(C)cc2)Cc2c1cnn2C` (centres undefined), the INHIBITION is -0.554%. Regarding `CN1CCOC(CNCc2cccc(OCC(F)(F)F)c2)C1` (centres undefined), the INHIBITION is recorded as 21.7%.

Regarding `CC(C)CNC(=O)c1ccc2nnc(C3CCN(S(C)(=O)=O)C3)n2c1` (centres undefined), the INHIBITION worked out at 40.9%. For `COc1cc(Oc2ccc(C#N)cn2)ccc1CN1CCCC1` the value was 82.9%. For `COCCNC(=O)c1ccc2c(=O)n3c(nc2c1)CCCCC3`, the INHIBITION worked out at 40.8%. For `CC(C)NC(=O)CCN1CCC(C(=O)c2cc(F)ccc2F)CC1` the value was 69.3%; for `CCOC(=O)C1CCN(c2nccc(-n3nc(C)cc3C)n2)CC1`, -79.8%. On to `CCc1nc(NC(=O)Cc2csc(-c3nnc[nH]3)n2)sc1C`, for which the INHIBITION stood at 55.4%. For `COc1ccc(CN2C[C@@H]3CN(Cc4cccnc4)CCO[C@@H]3C2)cc1`, the INHIBITION is reported as 64.5%. Consider `Cc1cnn(C2CN(CC(O)c3ccc4c(c3)OCCO4)C2)c1` (centres undefined), for which the INHIBITION amounted to 23.2%. For `CC(C)N1C(=O)CO[C@H]2CCN(C(=O)c3ccc4c(c3)CCC4)CC[C@@H]21` the value was 20.105%; for `CCN1CCC(CC(=O)N(C)C(C)c2cncs2)CC1` (centres undefined), 0.825%; for `O=C(NCCNc1ncccn1)N1CCCC1`, -0.113%.

As for `CN1CCN(c2ccc(Cl)cc2NC(=O)c2ccco2)CC1`, the INHIBITION came to 35.1%. On to `Cc1cnc(CN2CCN(c3ccc4nncn4n3)C(C)C2)cn1` (centres undefined), for which the INHIBITION is recorded as 23.7%. For `COCCN(Cc1ccoc1)S(=O)(=O)c1ccc(OC)c(Cl)c1` the value was 25.4%. Consider `Cc1noc([C@H]2C[C@H]3OCC[C@H]3N(Cc3ccc(F)cc3)C2)n1`, for which the INHIBITION is 35.7%. As to `CN(C)S(=O)(=O)c1ccc(CNc2ccc(Cl)cn2)cc1`, the INHIBITION came to 79.8%. For `Cc1cnc(C(=O)N2C[C@H]3CN(Cc4cccc(F)c4)C(=O)[C@H]3C2)cn1` the value was -9.71%; for `COC[C@@H]1CC[C@H]2[C@H](CCN2C(=O)c2ccncc2F)O1`, 29%; for `CCn1c(Cn2cncn2)nnc1C1CCN(Cc2ccccn2)CC1`, 3.88%. Consider `CCC(=O)N1CCC(Cc2cnc(Nc3cnccn3)cn2)CC1`, for which the INHIBITION is 16.5%. In the case of `CNS(=O)(=O)CC(=O)NCc1cc2c(s1)CCC(C)(C)C2`, the INHIBITION is -19.3%. For `CCOc1ccc(CCCC(=O)N2CC[C@H](NC(C)=O)C2)cc1C`, the INHIBITION is 16%. Take `Cn1cc(C2CC(=O)NC23CCN(CC2CC2)CC3)cn1` (centres undefined): the INHIBITION is recorded as 48.7%. Consider `CC(NCc1c(C(C)C)nn(C)c1N(C)C)C(=O)NC1CCCC1` (centres undefined), for which the INHIBITION came to -5.94%. For the compound `CCN(c1cccc(F)c1)S(=O)(=O)c1cc(C(=O)O)cc2c1CCC2`, the INHIBITION is recorded as 38.6%. With `Cn1ccnc1SC1CCc2ccccc2NC1=O` (centres undefined), the INHIBITION was determined as 4.07%.
